Unmarked numbers belong to inactive results. Calls come from the whole dose curve.
The molecules below were run against Tumor susceptibility gene 101 protein (Homo sapiens) (UniProt Q99816) (assay: qHTS Validation Assay for Iinhibitors of HIV-1 Budding by Blocking the Interaction of PTAP/TSG101 (AID 485342; note: 0% is about no effect)). Settings: TSG101-PTAP binding, fluorescence polarization, 4-point titration; series mostly up to 115 µM; fluorescence change: at the top concentration.
Description: NIH Molecular Libraries Probe Production Network [MLPCN]
NIH Chemical Genomics Center [NCGC]
PI Name: Dr. Eric Freed, NCI
Stages of the HIV-1 replication cycle, specifically virus assembly and release, provide underexploited targets for the development of novel antiviral inhibitors. The late stages of HIV-1 replication are mediated by the Gag precursor protein, Pr55Gag. Expression of Pr55Gag is both necessary and sufficient for the production of virus-like particles from Gag-expressing cells. The Gag protein hijacks key host proteins involved in endocytic machinery of the host cell to promote endosomal processing and viral budding. The budding process requires a direct interaction between a […] (PTAP) motif in the p6 domain of Gag and the cellular endosomal sorting protein known as Tsg101. In this way, the Gag PTAP motif promotes the host cells to recruit viral particles to the plasma membrane where the new viral particles are released, effectively turning the host cells into viral factories. A fluorescence anisotropy assay has been developed to quantitatively measure the PTAP-Tsg101 interaction which can be used to screen for inhibitors of this interaction.
NCGC Assay Protocol Summary:
Two uL of the Tsg101 binding domain in buffer (10 mM HEPES pH 7.5; 0.15 M NaCl, 0.01% Tween 20; 3 mM EDTA;0.1 mM TCEP) was dispensed into Greiner black MB 1536-well plates (final concentration 10 uM). Then, 23 nL of compounds or DMSO were delivered to each well using a pin tool. Finally, 2 uL of a FITC-labeled peptide containing the PTAP motif (1) in the same buffer was dispensed (50 nM final concentration) and the binding was allowed to proceed for 20 min. at r.t. Fluorescent polarization was determined using FITC excitation and polarized emission filters on a Perkin Elmer Viewlux.
Keywords: Tsg101, PTAP, Gag, HIV, fluorescent polarization, MLSMR, MLPCN, NIH Roadmap, qHTS, NCGC

Chain of Tumor susceptibility gene 101 protein (Homo sapiens) (Q99816 whole entry, looked up): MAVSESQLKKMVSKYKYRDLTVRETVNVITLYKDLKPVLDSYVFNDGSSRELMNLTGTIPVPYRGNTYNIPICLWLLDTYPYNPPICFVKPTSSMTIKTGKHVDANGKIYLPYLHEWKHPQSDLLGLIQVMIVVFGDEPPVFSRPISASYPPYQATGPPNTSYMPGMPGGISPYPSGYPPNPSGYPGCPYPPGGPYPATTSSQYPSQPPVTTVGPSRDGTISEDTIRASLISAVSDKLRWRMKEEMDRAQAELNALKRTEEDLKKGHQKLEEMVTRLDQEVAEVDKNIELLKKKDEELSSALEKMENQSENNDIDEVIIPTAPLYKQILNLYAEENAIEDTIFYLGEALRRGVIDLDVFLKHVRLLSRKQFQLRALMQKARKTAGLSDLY

Compound | fluorescence change
NS(=O)(=O)c1cc2c(cc1Cl)NC(C1CC3C=CC1C3)NS2(=O)=O (stereo not given) | 4.16%
CCc1c(C)[nH]c2c1C(=O)C(CN1CCOCC1)CC2 (stereo not given) | 2.81%
CCOC(=O)c1cnc2c(cnn2CC)c1NN=C(C)C | 4.25%
CCCC(C(=O)OCCN(CC)CC)(c1ccccc1)c1ccccc1 | -5.71%
CN(C)CC/C=C1\c2ccccc2COc2ccccc21 | -3.07%
C(=C\c1ccccc1)/CN1CCN(C(c2ccccc2)c2ccccc2)CC1 | 10.6%
c1cnc(N2CCN(Cc3ccc4c(c3)OCO4)CC2)nc1 | -2.11%
CCCCCCCC/C=C\CCCCCCCC(=O)NCc1ccc(O)c(OC)c1 | -14.7%
CCCN(CCC)C(=O)C(CCC(=O)O)NC(=O)c1ccccc1 (stereo not given) | -2.05%
COc1cc(Cc2cnc(N)nc2N)cc(OC)c1OC | 2.81%
CCOC(=O)C1=C(C)NC(C)=C(C(=O)OC)C1c1cccc(Cl)c1Cl (stereo not given) | -16.3%
FC(F)(F)c1ccccc1-n1ccnc1 | 7.01%
C[C@]12CCC(=O)C=C1CC[C@@H]1[C@@H]2C(=O)C[C@@]2(C)[C@H]1CC[C@]2(O)C(=O)CO | -1.13%
O=C(O)CN(CCN(CC(=O)O)CC(=O)O)CCN(CC(=O)O)CC(=O)O | -1.11%
Cc1ccc(S(=O)(=O)NC(=O)NN2CCCCCC2)cc1 | -3.02%
CCCOc1ccccc1-c1nc2n[nH]nc2c(=O)[nH]1 | 11.5%
C[C@@H](O)[C@H]1C(=O)N2C(C(=O)O)=C(SCCN=CN)C[C@H]12 | -0.768%
CCCCNc1ccc(C(=O)OCCN(C)C)cc1 | -0.724%
CCN(Cc1ccncc1)C(=O)C(CO)c1ccccc1 (stereo not given) | -0.412%
NC(N)=NC(=O)Cc1c(Cl)cccc1Cl | 2.04%

Compound | fluorescence change
COC(=O)[C@H]1[C@H]2C[C@@H]3c4[nH]c5cc(OC)ccc5c4CCN3C[C@H]2C[C@@H](OC(=O)c2cc(OC)c(OC)c(OC)c2)[C@@H]1OC | 6.11%
O=C(O)CP(=O)(O)O | -4.45%
Brc1c(NC2=NCCN2)ccc2nccnc12 | -4.59%
COC(=O)[C@@H](N)Cc1ccc(O)c(O)c1 | -9.76%
CN(C)C(=O)Oc1cccc([N+](C)(C)C)c1 | -4.32%
CCCN(CCC)CCc1cccc2c1CC(=O)N2 | 2.67%
CC(C)NNC(=O)c1ccncc1 | 1.9%
CC(=O)Oc1cc(C(C)C)c(OCCN(C)C)cc1C | 3.8%
COC(=O)C1=C(C)NC(C)=C(C(=O)OCCN(C)Cc2ccccc2)C1c1cccc([N+](=O)[O-])c1 (stereo not given) | -23.3%
COc1ccc(CN(CCN(C)C)c2ccccn2)cc1 | 2.43%
O=C1CC2(CCCC2)CC(=O)N1CCCCN1CCN(c2ncccn2)CC1 | -1.63%
C=CCc1ccccc1OCC(O)CNC(C)C (stereo not given) | 0.426%
CCN(CC)CCCN(c1ccccc1)C1Cc2ccccc2C1 | 1.53%
C[C@]12C=CC(=O)C=C1CC[C@H]1[C@@H]3C[C@@H](O)[C@](O)(C(=O)CO)[C@@]3(C)C[C@H](O)[C@@]12F | 1.5%
CO[C@@]1(NC(=O)CSCC#N)C(=O)N2C(C(=O)O)=C(CSc3nnnn3C)CS[C@@H]21 | 2.25%
C#CCN(C)CCCOc1ccc(Cl)cc1Cl | -6.27%
CN(C)[C@@H]1C(=O)C(C(N)=O)=C(O)[C@@]2(O)C(=O)C3=C(O)c4c(O)ccc(Cl)c4[C@@H](O)[C@H]3C[C@@H]12 | -0.561%
CC1=C(C)C(=O)C(CCCCC#CCCCC#CCO)=C(C)C1=O | -0.673%
O=C1NCN(c2ccccc2)C12CCN(CCCC(c1ccc(F)cc1)c1ccc(F)cc1)CC2 | -14.3%
CN(C)CCCN1c2ccccc2Sc2ccccc21 | -3.97%

— PubChem BioAssay (NCATS)
